Assay results: PubChem BioAssay (Tox21)
Records with an inconclusive call do not appear. Values without a mark were called inactive. Calls follow the shape of the dose curve; as a rule, active = well fitted cell-killing curve with a large enough effect in the repeat runs; inconclusive = weak or mixed curves; inactive = flat fitted curve, though single readings scatter.

Assay: qHTS RealTime-Glo MT Cell Viability Assay in HepG2 cells - 24 hour (AID 1224867); also: nearly all actives have a fitted effect of over 50% in size
Conditions: RealTime-Glo luminescence; series mostly up to 76.8 µM; activity change, negative = cytotoxicity: at the top concentration
From the text: U.S. Tox21 Program National Center for Advancing Translational Sciences [NCATS] NIH Chemical Genomics Center [NCGC] U.S. Environmental Protection Agency [EPA] National Institutes of Environmental Health Sciences [NIEHS] National Toxicology Program [NTP] U.S. Food and Drug Administration [FDA] Tox21 Assay Overview: Measure of cell viability is critical in the cell-base assay. Analysis of cell viability is necessary for the characterization of cell responses to cytotoxic drugs and environmental stress. A RealTime-Glo MT Cell Viability Assay to monitor cell viability in real time of continues cell culture during 40 hours of compound treatment was used to screen Tox21 10K library compounds in HepG2 cells. The RealTime-Glo MT Cell Viability Assay is a nonlytic, homogeneous, bioluminescent method to measure cell viability in real time using a simple, plate-based method. The assay involves adding NanoLuc luciferase and a cell-permeant prosubstrate to cells in culture. Viable cells reduce the proprietary prosubstrate to generate a substrate for NanoLuc luciferase. This substrate diffuses from cells into the surrounding culture medium, where it is rapidly used by the NanoLuc Enzyme to produce a luminescent signal. The signal correlates with the number of viable cells, making the assay well suited for cytotoxicity studies.
Tox21 Assay Protocol Summary: The mixture of HepG2 cell suspension and reagents were dispensed at 600cells/6 ul/well in 1536-well tissue culture treated black solid bottom plates using a Multidrop dispenser. After the assay plates were incubated at a 37 C/5% CO2 incubator for 5 hours, 23 nL of compounds dissolved in DMSO, positive and negative controls was transferred to the assay plate by a pintool work station. The plates were incubated at 37 C for 40 hours. The luminescence intensity were measured at 0h, 8h, 16h, 24h, 32h and 40h time points using ViewLux plate reader during compound treatment.
% is scaled to controls: 0 for no effect and ±100 for the full control effect.

| Compound | activity change, negative = cytotoxicity |
| --- | --- |
| CCN(CC)CCOc1ccccc1C(=O)CCc1ccccc1 | -7.18% [at 35.3 µM] |
| CCCCCCCCCCCCCCCC(=O)OCC | 1.02% |
| CC1=CC[C@@]23C[C@@H]1C(C)(C)[C@@H]2CC[C@H]3C | 0.869% |
| CC(=O)OCC1=C(C(=O)O)N2C(=O)[C@@H](NC(=O)CSc3ccncc3)[C@H]2SC1 | -0.722% [at 35.3 µM] |
| C[C@H](CS)C(=O)N1CCC[C@H]1C(=O)O | 1.7% [at 35.3 µM] |
| COc1ccc(C(=O)NCc2ccc(OCCN(C)C)cc2)cc1OC | 2.3% [at 35.3 µM] |
| COc1ccc(/C=C/C(=O)c2ccc(OC)cc2OC)cc1 | -15.8% [at 35.3 µM] |
| O=c1[nH][nH]c(=O)c2cc([N+](=O)[O-])ccc12 | -0.169% |
| Cc1cccc2sc(N)nc12 | -3.09% |
| O=S(=O)(Cl)c1c(Cl)cccc1Cl | 0.0803% |
| [Cl][Nd]([Cl])[Cl] | -13.3% |
| CCCCCCC(O)CCCCCCCCCCC(=O)OC (stereo not given) | -8.03% |
| Cc1c[nH]c2ccccc12 | 3.8% [at 35.3 µM] |
| C[C@@H]1C[C@H]2[C@@H]3CCC4=CC(=O)C=C[C@]4(C)[C@@]3(F)[C@@H](O)C[C@]2(C)[C@@]1(O)C(=O)COP(=O)(O)O | -6.73% |
| CCCCCCCCCCCCCOC(=O)CCSCCC(=O)OCCCCCCCCCCCCC | -1.37% [at 15.8 µM] |
| CCCCCCC(CO)CCCC (stereo not given) | -5.71% |
| Cc1ccc2c(c1[N+](=O)[O-])C(=O)c1ccccc1C2=O | -9.04% [at 35.3 µM] |
| CC(=O)N[C@@H](Cc1ccc(O)cc1)C(=O)O | -1.98% [at 35.3 µM] |
| CC(C)N(C)C | -0.168% |
| CC(C)OC(=O)c1ccccc1C(=O)OC(C)C | -0.644% |

| Compound | activity change, negative = cytotoxicity |
| --- | --- |
| Cc1ccc(Cl)cc1N | 1.56% |
| CC(C)Cc1ccc(CC(=O)O)cc1 | 2.5% [at 35.3 µM] |
| COc1cc(NS(=O)(=O)c2ccc(N)cc2)nc(C)n1 | 2.94% [at 35.3 µM] |
| CCN(CC)CCNC(=O)c1cc(Cl)c(N)cc1OC | 1.34% [at 35.3 µM] |
| COc1cc(OC)c2ccc(=O)oc2c1 | -10.8% |
| CC(C)COC(=O)c1ccc(O)cc1 | -4.12% |
| C=CC(=O)O | -1.8% [at 35.3 µM] |
| CCCCC(CC)COS(=O)(=O)O (stereo not given) | 0.346% |
| CC(C(=O)O)c1ccc(C(=O)c2cccs2)cc1 (stereo not given) | 11.4% [at 35.3 µM] |
| CCOC(=O)c1c(N)sc2c1CCN(Cc1ccccc1)C2 | -11.1% [at 35.3 µM] |
| CC(=O)Oc1cccc(O)c1 | 2.83% [at 35.3 µM] |
| COC1CCC=CO1 (stereo not given) | 1.82% |
| Cc1ccc2c(c1)CCCN2 | 1.42% |
| CC1=C2[C@@H]([C@H](C)CC[C@H]2/C=C(\C)C(=O)O)[C@H](O)C1 | 0.186% |
| Oc1ccc2c(c1)Cc1ccccc1-2 | -16.6% |
| Cc1cc(CCC(=O)OCCOCCOCCOC(=O)CCc2cc(C)c(O)c(C(C)(C)C)c2)cc(C(C)(C)C)c1O | -11.1% |
| CC1CCC(C(C)CS)CC1S (stereo not given) | -2.01% |
| Nc1c(Cl)cc(Cl)cc1[N+](=O)[O-] | -1.07% |
| CCN(CC)c1cccc(O)c1 | 2.04% |
| CCOC(=O)N1CCC(Nc2ccc(Cl)cc2N)CC1 | -4.19% [at 35.3 µM] |
